Measured values as given in article PMC4336329 (PLoS ONE, 2015).
Hit rate of the full screen: of about 310,000 compounds, about 2,200 (0.71%) showed an effect of 50% or more. The effect is printed as a negative number. What follows is part of a selection rich in strong results, with near analogues and random picks from the rest.

Each compound was assayed against human ether-à-go-go-related gene (hERG) potassium channel (human, UniProt Q12809) (assay: primary screen, population patch clamp on CHO cells stably expressing hERG; higher = less effect of the substance).
human ether-à-go-go-related gene (hERG) potassium channel, sequence (Q12809 whole entry, looked up): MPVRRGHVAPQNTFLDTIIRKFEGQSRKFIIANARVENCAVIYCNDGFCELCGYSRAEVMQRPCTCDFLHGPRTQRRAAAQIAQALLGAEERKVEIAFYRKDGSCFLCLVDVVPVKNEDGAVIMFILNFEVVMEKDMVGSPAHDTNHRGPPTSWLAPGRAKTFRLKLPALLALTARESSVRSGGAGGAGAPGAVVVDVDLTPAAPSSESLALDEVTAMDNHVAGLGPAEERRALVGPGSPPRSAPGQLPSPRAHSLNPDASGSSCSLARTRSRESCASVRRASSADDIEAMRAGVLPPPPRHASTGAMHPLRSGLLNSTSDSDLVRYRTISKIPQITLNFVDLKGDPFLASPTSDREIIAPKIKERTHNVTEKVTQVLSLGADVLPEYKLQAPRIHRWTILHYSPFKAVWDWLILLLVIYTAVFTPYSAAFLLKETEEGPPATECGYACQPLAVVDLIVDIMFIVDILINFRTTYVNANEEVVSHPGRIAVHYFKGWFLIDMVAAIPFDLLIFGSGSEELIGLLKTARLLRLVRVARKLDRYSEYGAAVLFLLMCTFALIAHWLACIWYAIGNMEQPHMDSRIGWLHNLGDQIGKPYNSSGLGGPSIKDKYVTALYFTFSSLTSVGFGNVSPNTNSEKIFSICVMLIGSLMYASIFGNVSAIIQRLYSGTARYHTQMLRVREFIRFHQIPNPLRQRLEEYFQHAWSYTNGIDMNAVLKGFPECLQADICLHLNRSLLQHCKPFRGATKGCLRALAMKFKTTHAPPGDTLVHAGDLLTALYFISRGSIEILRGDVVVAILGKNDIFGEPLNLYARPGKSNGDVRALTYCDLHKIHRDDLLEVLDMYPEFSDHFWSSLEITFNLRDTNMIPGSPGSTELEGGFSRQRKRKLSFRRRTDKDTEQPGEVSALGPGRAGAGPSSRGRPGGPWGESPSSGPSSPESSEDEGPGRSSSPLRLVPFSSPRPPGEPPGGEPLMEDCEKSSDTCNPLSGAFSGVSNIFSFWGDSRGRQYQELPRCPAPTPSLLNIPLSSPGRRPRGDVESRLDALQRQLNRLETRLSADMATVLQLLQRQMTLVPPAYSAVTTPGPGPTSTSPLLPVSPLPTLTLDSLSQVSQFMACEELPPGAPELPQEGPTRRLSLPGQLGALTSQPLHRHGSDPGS

Structure (SMILES)	hERG current change (%, negative = inhibition) at 1uM [%]
Cc1cc(Br)cc2c1N(C)C(=O)C2(c1ccc(O)cc1)c1ccc(O)cc1	12
CCOC(=O)c1c(NC(=O)CN2CCCCC2)sc2c1CCN(C(=O)OCC)C2	2.11
Cc1cc(C(=O)NC2CCCCCCC2)ccc1[N+](=O)[O-]	13.3
CCOC(=O)C1(CCc2ccccc2)CCN(CC(O)CO)CC1 (centres unmarked)	1.26
N#C/C(=C\c1c(Cl)cccc1Cl)c1nc2ccccc2o1	2.68
O=C(Nc1ccc(Cl)cc1)Nc1ccc2c(c1)OCO2	12.5
O=[N+]([O-])c1ccc(OCC(O)CN2CCN(c3ccccc3F)CC2)cc1 (centres unmarked)	-77.6
CCN(CC)c1ccc(CNc2nc3ccccc3n2CCN2CCOCC2)cc1	-76.1
O=C(NCC1CCCO1)C(c1ccncc1)N(Cc1ccc(F)cc1)C(=O)CN1C(=O)c2ccccc2S1(=O)=O (centres unmarked)	-51.2
O=C(c1cc(F)ccc1F)N1CCC(N2CCC(C(=O)N3CCCC3)CC2)CC1	16.9
O=C(Nc1ccnn1C1CCN(Cc2ccc(O)c(Cl)c2)CC1)C1CCCC1	-6.39
Cl.O=C(CN1CCCCC1)c1ccc(F)cc1	7.09
CCOc1ccc(Nc2nc(N)nc(CCl)n2)cc1	7.02
O=C(CSCc1c(F)cccc1Cl)NCC1CCCO1 (centres unmarked)	-1.83
COc1ccccc1N1CCN(C(=O)c2cc(=O)c3ccc(C)cc3o2)CC1	1.21
Cc1ccc(S(=O)(=O)c2cc3c(=O)n4ccccc4nc3n(Cc3ccco3)c2=N)cc1C	-6.2
Cc1cc(OCc2cccc(S(=O)(=O)N3CCOCC3)c2)ccc1Cl	4.05
CCC(C)NCCCOc1ccc([N+](=O)[O-])cc1.O=C(O)C(=O)O (centres unmarked)	-73.7
COc1ccc(-c2csc(N(CCCN(C)C)C(=O)c3ccccc3Cl)n2)cc1.Cl	-12.5
COc1ccc(Nc2nc(N3CCN(C)CC3)nc3ccccc23)c(OC)c1	-76.6
O=C(Nc1ccc(F)cc1)N1CCN(CCc2ccccc2)CC1	-9.52
CC(=O)Oc1ccc2c3c(c(=O)oc2c1C)CCCC3	15.5
COc1ccc(CN(CCN(C)C)c2ccccn2)cc1.O=C(O)/C=C\C(=O)O	-0.0995

Structure (SMILES)	hERG current change (%, negative = inhibition) at 1uM [%]
Cc1ccc2nc3c(cc(C(=O)NCc4ccco4)c(=N)n3C3CCCC3)c(=O)n2c1	-83.2
CC1CCCN(CCCNC(=O)c2cn(C)c3ccc(S(=O)(=O)N(C)C4CCCCC4)cc3c2=O)C1 (centres unmarked)	-13.2
CCOC(=O)C1CCN(S(=O)(=O)c2ccc3oc(=O)ccc3c2)CC1	-78.2
O=C1NC(=O)C(CCc2ccncc2)(C2CCCCC2)C(=O)N1	11.2
O=C(CSc1ccc2nnc(-c3ccccc3)n2n1)NCc1ccc2c(c1)OCO2	-71
O=C(NC1CC2CCCC(C1)N2S(=O)(=O)c1ccccc1)c1ccccc1 (centres unmarked)	-9.46
CC(NC(=O)c1ccccc1Cl)c1ccc(-n2ccnc2)cc1 (centres unmarked)	-1.53
CCOC(=O)c1c(CN2CCN(C)CC2)n(C)c2cc(Br)c(OC)cc12	-12.4
O=C(c1ccco1)N1CCN(Cc2nnc(-c3cccc(Br)c3)o2)CC1	-51.6
CCCCC(=O)NNC(=S)NC(=O)C(c1ccccc1)c1ccccc1	12.3
CCCCNC(=O)CN(c1ccc(Cl)c(Cl)c1)S(C)(=O)=O	7.06
CCN(CC)/C(N)=N/c1nc(C)cc(C)n1	3.23
COc1ccccc1CNC(=O)C1CCCN(S(=O)(=O)c2cccc3cccnc23)C1 (centres unmarked)	0.692
Cc1ccc2[nH]cc(C(=O)CCl)c2c1	15.2
CCCc1c(C(=O)N/N=C/c2cccnc2)nnn1-c1nonc1N	16.6
N#Cc1nc(COc2ccc(Cl)cc2)oc1N1CCN(Cc2ccccc2)CC1	10.2
O=C(CC1Sc2ccccc2NC1=O)NNC(=O)Nc1ccc(Cl)cc1 (centres unmarked)	9.26
Cl.Clc1ccc(-c2ccc(CNCc3ccccn3)o2)cc1	-5.94
COc1ccc(C(=O)NC2CC3CCCC(C2)N3CC(C)C)cc1OC (centres unmarked)	8.35
COC(=O)c1ccc(N2CCCCC2)c(NS(=O)(=O)c2ccc(C)cc2)c1	12.6
O=C(NCc1ccccc1)c1cnsn1	7.4
CCOc1ccc(NC(=O)CN2CCN(CC(=O)Nc3ccccc3OC)CC2)cc1	-30.9
COc1cc(N(Cc2ccccc2)Cc2ccccc2)c2ncn(C(C)C)c2c1	8.78

Structure (SMILES)	hERG current change (%, negative = inhibition) at 1uM [%]
Cc1cccn2c(=O)c3cc(C(=O)NCCc4ccccc4)c(=N)n(CC4CCCO4)c3nc12 (centres unmarked)	-91
O=C1C2CCCN2C(=O)N1CCCCN1CCN(c2ccccc2)CC1 (centres unmarked)	1.66
O=C(c1ccc2c(c1)OCO2)C1CCCN(Cc2cc(F)ccc2-n2cccn2)C1 (centres unmarked)	-78.2
O=C(O)C(=O)O.O=[N+]([O-])c1ccc(S(=O)(=O)N2CCN(Cc3c[nH]c4ccccc34)CC2)cc1	-10.1
CCOc1ccc(C(=O)N2CCN(CCc3ccccc3)CC2)cc1OCC	-77.5
COc1cccc(OC)c1C(=O)Nc1nc2ccc([N+](=O)[O-])cc2s1	16.1
O=[N+]([O-])c1ccc(N2CCN(C(=S)Nc3ccc(F)cc3)CC2)cc1	-23.8
COc1cc(OC)cc(C(=O)Nc2cccc3cccnc23)c1	19.3
Nc1cccc2c1C(=O)N(C(=O)c1ccc(Cl)c(S(=O)(=O)N3CCCCCC3)c1)C2=O	13.1
CCCNC(=O)CCC(NS(=O)(=O)c1ccc(C)cc1)C(=O)NCCC (centres unmarked)	7.66
CCCn1c(SCc2ccccn2)nc2c1c(=O)n(C)c(=O)n2C	16.5
N=c1c2c(ncn1CCCO)Oc1c(ccc3ccccc13)C2c1ccccc1 (centres unmarked)	-20.5
CCOc1cccc(-c2nn3c(-c4cc(C)[nH]n4)nnc3s2)c1	-8.21
COC(=O)c1ccccc1NC(=O)CN1CCN(Cc2ccccc2)CC1	-69.6
CCOC(=S)SCC(=O)Nc1nc(-c2ccccc2)cs1	29.9
COc1ccc(OCC(=O)N2CCC(n3nccc3NC(=O)C3CC3)CC2)cc1	-1.98
CCOc1ccc(CN2CCN(Cc3cccn3-c3ncccn3)CC2CCO)cc1 (centres unmarked)	-84
COc1ccc(-n2cc(CNC3CCOCC3)c(-c3cccc(F)c3)n2)cc1	-1.28
C/C(=N\NC(=O)c1cccc(Br)c1)c1cccc(NC(=O)c2ccc(C)o2)c1	2.01
COCCN(CCOC)S(=O)(=O)c1ccc(C(=O)NC2CCN(Cc3ccccc3)CC2)cc1.Cl	-1.24
CCNC(=O)OCCC12CC3CC(CC(C3)C1)C2	11.6
COCCCNC(=O)CCn1c(=O)c2ccccc2n(CC(=O)Nc2cc(Cl)ccc2C)c1=O	2.79
COc1ccc(CC(=O)NCC2CCCN(Cc3ccc(F)cc3F)C2)cc1 (centres unmarked)	8.71

Structure (SMILES)	hERG current change (%, negative = inhibition) at 1uM [%]
OC(c1ccccc1)(c1ccc(Cl)cc1)C1CN2CCC1CC2 (centres unmarked)	-11.9
Cc1cc(C)c2nc(N3CCC(C(=O)NCc4cccnc4)CC3)sc2c1	-50.6
Cc1ccc2cc(CCNC(=O)c3ccc(S(=O)(=O)N4CCOCC4)cc3)c(=O)[nH]c2c1C	11.8
Br.CCOC(=O)CN1C2=NCCN2c2ccccc21	15.4
CCOC(=O)c1cccc(Nc2ncnc3ccc(C)cc23)c1	-3.73
Cc1ccc(C)c(CSc2ccc3nnc(-c4ccccn4)n3n2)c1	-54.3
CCCCn1c(=N)n(CC(O)COc2cccc(C)c2)c2ccccc21.Cl (centres unmarked)	-59.8
COCCn1nnnc1C(c1ccc(OC)cc1OC)N1CCN(c2ccccc2F)CC1.Cl (centres unmarked)	-2.19
CCn1c(/C=C/N(C(C)=O)c2ccccc2)[n+](CC)c2ccc(Cl)cc21.[I-]	5.77
Cc1ccc(S(=O)(=O)CC(=O)c2ccc(C(C)(C)C)cc2)cc1	2.43
O=[N+]([O-])c1ccc(-n2nncc2-c2ccc(Cl)cc2)cc1	-60.4
Cc1ccc2nc(SCC(=O)NCc3ccco3)nc(=O)n2c1	11.3
Cc1ccc2nc3c(cc(C(=O)NCC4CCCO4)c(=N)n3CCCOC(C)C)c(=O)n2c1 (centres unmarked)	-72.5
Cl.Oc1ccc2c3c1O[C@H]1c4[nH]c5ccccc5c4C[C@@]4(O)[C@@H](C2)N(CC2CC2)CC[C@]314	-29.7
O=C(C1CCN(C2CCN(C/C(Cl)=C/c3ccccc3)CC2)CC1)N1CCOCC1	-33.8
O=C(O)C(C(O)c1ccc([N+](=O)[O-])cc1)[n+]1ccccc1.[Br-] (centres unmarked)	18.1
COc1cccc(OCc2cc(C(=O)NCc3cnc4ccccn34)no2)c1	3.98
CCOc1ccc(-c2cn3ccccc3n2)cc1	-1.48
CN(CC(=O)Nc1cccc(F)c1)C(=O)c1cc(S(=O)(=O)N2CCCCC2)ccc1N1CCOCC1	3.68
Cc1ccc(C(=O)NC2CCN(S(=O)(=O)c3ccc(F)cc3)CC2)cc1	9.73
